The structures appear in SMILES notation. Compounds without any hit were thinned out: in the full panel of roughly 83,000, 20% have a hit.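 Interpretation: 100, growth as untreated; towards 0, rising growth inhibition; 0, no net growth; 0 to -100, cell death. Compounds scoring below 10 were considered active.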 Values without a mark were called inactive. Calls of active or inactive are those of the source.

The test system of the assay is OVCAR-5 ovarian. Description: NCI-60 one-dose screen, 48 h (100 = growth as untreated, 0 = no growth, -100 = all killed). Conditions: 10 µM.
For the compound `Cc1cc2c(C)c3cc(C)c(N)cc3nc2cc1N`, the growth is 12.3%.
The same measure for `CCCCCC(=O)c1ccc(OCCCN2CCN(C(=O)OCC)CC2)cc1`: 86%; for `COc1cc(/C=N/NC(=O)c2ccccc2Nc2ccnc(C(F)(F)F)c2)ccc1O`: 116%; for `Cc1ccc(CC#N)cc1C`: 88.8%.
Then `COc1ccc(-c2nc3ncccn3c2-c2nnc(-c3ccc(F)cc3)o2)cc1`, with 98.1%.
Turning to `O=[P@@]1(c2ccccc2)O[C@H](COCc2ccccc2)[C@@H](OCc2ccccc2)[C@H](OCc2ccccc2)[C@H]1O`, the growth was 99.3%.
Regarding `O=C1/C(=C\c2ccc(Cl)cc2)CN(C(=S)Nc2ccccc2)C/C1=C\c1ccc(Cl)cc1`, the growth is -74.1% (active).
As for `COc1cc(-c2cc(/C=C/C(=O)c3ccc(Cl)c(Cl)c3)[nH]n2)cc(OC)c1OC`, the growth is 81.9%.
Then `Clc1ccc(Nc2ccnc(NCCCNc3ccnc4cc(Cl)ccc34)n2)cc1`, with 18.3%; and `O=C1OCC2=C1C(c1ccc(Cl)c(Cl)c1)c1cc3c(cc1N2CCO)OCCO3` (centres undefined), with 34.3%.
The same measure for `NC(=S)N=Nc1c(O)c2ccccc2c2ccccc12`: 107%; for `Cc1cccc(C)c1NC(=O)c1sc2nc3c(cc2c1N)C(=O)CCC3`: 97.6%; for `Nc1ccc2c(c1)C1(CCC2)NC(=O)NC1=O` (centres undefined): 92.8%.
Then `CSc1nc(=O)n(Cc2ccc(Cl)cc2)c(=O)[nH]1`, with 102%; and `CN1CCC2(CC1)NC(=O)c1c(c3ccc(Cl)c(Cl)c3n1C)C2C#N` (centres undefined), with 67.7%.
As to `c1ccc2c(c1)oc1c3cccnc3ccc21`, the growth is 100%.
The same measure for `COc1cc(Cl)cc(-c2nn(-c3cccc(NC(=O)Nc4ccc(Cl)c(Cl)c4)c3)cc2-c2ccncc2)c1`: 37.8%.
Then `Cc1cn(C2CCCCO2)c(=O)nc1NO` (centres undefined), with 109%; and `Cc1ccc(Nc2nnc(-c3cc(-c4ccncc4)n(-c4ccccc4)n3)s2)cc1`, with 104%; and `CCOC(=O)N/N=C\C(C)=N\NC(=O)OCC`, with 100%.
With `COc1ccc(-c2cc(/C=C3\C(=O)Nc4ccc(Cl)cc43)[nH]n2)cc1OC`, the growth is 101%.
The same measure for `CNc1ccc(CSc2ccc(C)cc2)cc1`: 101%; for `Nc1nc(N)c2c(ccc3nccc32)[nH]1`: 65.2%; for `O=C(O)c1ccc(Cl)cc1Nc1ccc(F)cc1`: 81%.
The same measure for `CC(C)=CCc1cc(O)cc2c1OC(C=C(C)C)C1=C2C(=O)C2=C(C1=O)S(=O)(=O)CCN2` (centres undefined): 152%; for `COc1ccc(OC)c(/C=C/c2nc(SCc3ccccc3)n(-c3ccc(Cl)cc3)n2)c1`: 102%.
Then `N=C(N)c1ccc(-c2ccc(-c3cccs3)s2)cc1`, with 67%.
As to `Nc1ccn(C2CC(O)C(CO)O2)c(=O)n1` (centres undefined), the growth was 92.4%.
Then `S=c1[nH]ccn1-c1c(Cl)cccc1Cl`, with 107%; and `COC(=O)c1c(-c2ccccc2)csc1NC(=O)c1c(-c2ccccc2)noc1C`, with 63%; and `Cc1cc(N(CCCNc2ccnc3cc(Cl)ccc23)Cc2cccs2)nc(Cl)n1`, with 69.1%.
The same measure for `NC(=O)CC1(c2ccccc2)CCCCC1`: 111%; for `c1ccc(CP(Cc2ccccc2)c2ccccc2)cc1`: 102%; for `c1ccc(C(NC2CC3CCC2C3)c2ccccc2)cc1` (centres undefined): 101%.
The same measure for `CSCCCNC(=O)c1ccc2c(c1)/C(=C/c1[nH]c(C)cc1C)C(=O)N2`: 35.9%; for `CCN1Cc2c(/C=C/c3ccccc3)nc3ccc(OC)cc3c2N(c2cccc(Cl)c2)C1`: 95.4%.
For `O=C(Nc1nc2ccccc2s1)Nc1ccc([N+](=O)[O-])cc1Cl`, the growth is 105%.
The same measure for `CC/C(=C(/c1ccc(OCCN(C)C)cc1)c1ccc(OC(=O)CCC(=O)c2c(C)[nH]c(/C=C3\N=C(c4ccc[nH]4)C=C3OC)c2C)cc1)c1ccccc1`: 65.3%; for `O=C(O)C(SC(C(=O)O)c1ccccc1)c1ccccc1` (centres undefined): 106%.

The values above are taken from PubChem BioAssay (NCI).
